# Tests used:
# [1] = target: 5'-AMP-activated protein kinase catalytic subunit alpha-2 (Homo sapiens) (UniProt P54646); conditions: at 1 µM
# [2] = target: T1, NUAK family SNF1-like kinase 1 (Homo sapiens) (UniProt O60285); conditions: at 0.1 µM
# T1 sequence (whole entry): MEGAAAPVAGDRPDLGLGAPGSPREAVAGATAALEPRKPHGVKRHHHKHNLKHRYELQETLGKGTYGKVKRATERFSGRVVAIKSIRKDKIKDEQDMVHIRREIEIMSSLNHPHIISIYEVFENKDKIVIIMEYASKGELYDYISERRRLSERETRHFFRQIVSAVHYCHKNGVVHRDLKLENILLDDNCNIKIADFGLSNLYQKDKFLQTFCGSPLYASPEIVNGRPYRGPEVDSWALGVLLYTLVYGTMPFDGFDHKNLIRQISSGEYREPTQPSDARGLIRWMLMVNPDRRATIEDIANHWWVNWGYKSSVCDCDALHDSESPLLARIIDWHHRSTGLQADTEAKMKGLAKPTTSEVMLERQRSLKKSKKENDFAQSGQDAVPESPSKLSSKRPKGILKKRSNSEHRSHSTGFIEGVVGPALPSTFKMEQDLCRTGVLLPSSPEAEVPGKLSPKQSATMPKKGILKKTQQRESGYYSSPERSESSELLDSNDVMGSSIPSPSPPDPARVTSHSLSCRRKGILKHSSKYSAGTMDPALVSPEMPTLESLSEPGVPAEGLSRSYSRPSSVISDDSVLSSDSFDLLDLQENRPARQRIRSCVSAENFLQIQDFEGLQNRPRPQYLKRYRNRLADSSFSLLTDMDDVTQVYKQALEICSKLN
# [3] = target: T1, NUAK family SNF1-like kinase 1 (Homo sapiens); conditions: at 1 µM
# [4] = target: T2, Serine/threonine-protein kinase BRSK1 (Homo sapiens) (UniProt Q8TDC3); conditions: at 0.1 µM
# T2 sequence (whole entry): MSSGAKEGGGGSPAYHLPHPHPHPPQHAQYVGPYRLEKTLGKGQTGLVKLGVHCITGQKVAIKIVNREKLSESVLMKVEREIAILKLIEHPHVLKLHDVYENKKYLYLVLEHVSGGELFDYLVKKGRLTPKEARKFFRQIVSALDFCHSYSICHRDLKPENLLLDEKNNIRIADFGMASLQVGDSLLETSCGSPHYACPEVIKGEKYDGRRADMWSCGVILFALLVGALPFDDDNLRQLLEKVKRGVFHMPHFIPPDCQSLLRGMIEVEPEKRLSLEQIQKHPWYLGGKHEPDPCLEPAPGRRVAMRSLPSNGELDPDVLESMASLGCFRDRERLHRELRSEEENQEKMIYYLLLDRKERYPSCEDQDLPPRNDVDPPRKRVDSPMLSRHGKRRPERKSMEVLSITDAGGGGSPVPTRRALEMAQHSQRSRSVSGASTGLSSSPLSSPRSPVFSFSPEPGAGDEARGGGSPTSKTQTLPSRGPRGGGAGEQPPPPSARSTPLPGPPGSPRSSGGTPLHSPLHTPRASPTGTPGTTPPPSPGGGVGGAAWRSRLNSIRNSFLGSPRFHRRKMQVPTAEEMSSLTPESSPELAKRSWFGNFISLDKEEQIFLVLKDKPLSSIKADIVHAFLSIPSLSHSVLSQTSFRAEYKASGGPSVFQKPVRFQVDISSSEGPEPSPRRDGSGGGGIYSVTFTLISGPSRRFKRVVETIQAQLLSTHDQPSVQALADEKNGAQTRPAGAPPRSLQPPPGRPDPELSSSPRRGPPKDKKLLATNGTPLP
# [5] = target: T2, Serine/threonine-protein kinase BRSK1 (Homo sapiens); conditions: at 1 µM
# [6] = target: T3, Serine/threonine-protein kinase BRSK2 (Homo sapiens) (UniProt Q8IWQ3); conditions: at 0.1 µM
# T3 sequence (whole entry): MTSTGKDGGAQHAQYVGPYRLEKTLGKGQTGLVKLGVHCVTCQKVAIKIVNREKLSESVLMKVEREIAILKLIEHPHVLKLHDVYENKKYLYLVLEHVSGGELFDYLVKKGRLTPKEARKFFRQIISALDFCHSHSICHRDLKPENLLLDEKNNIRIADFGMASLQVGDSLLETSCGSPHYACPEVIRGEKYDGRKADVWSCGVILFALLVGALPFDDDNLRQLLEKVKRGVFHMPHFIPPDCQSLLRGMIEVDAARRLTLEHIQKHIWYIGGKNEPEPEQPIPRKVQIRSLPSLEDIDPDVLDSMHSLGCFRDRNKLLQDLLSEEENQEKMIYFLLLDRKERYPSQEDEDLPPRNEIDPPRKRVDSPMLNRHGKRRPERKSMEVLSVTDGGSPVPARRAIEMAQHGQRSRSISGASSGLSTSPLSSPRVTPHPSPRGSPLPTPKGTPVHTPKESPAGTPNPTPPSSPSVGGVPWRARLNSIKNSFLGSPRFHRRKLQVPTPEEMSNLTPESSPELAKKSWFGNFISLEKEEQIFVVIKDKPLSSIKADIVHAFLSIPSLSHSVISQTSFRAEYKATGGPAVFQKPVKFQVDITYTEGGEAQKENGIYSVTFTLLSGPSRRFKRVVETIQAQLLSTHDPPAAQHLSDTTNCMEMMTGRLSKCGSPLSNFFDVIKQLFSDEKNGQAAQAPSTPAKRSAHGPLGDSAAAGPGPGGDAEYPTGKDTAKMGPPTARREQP
# [7] = target: T3, Serine/threonine-protein kinase BRSK2 (Homo sapiens); conditions: at 1 µM
# [8] = target: Calcium/calmodulin-dependent protein kinase type 1D (Homo sapiens) (UniProt Q8IU85); conditions: at 0.1 µM
# Sequence of Calcium/calmodulin-dependent protein kinase type 1D (Homo sapiens) (Q8IU85 whole entry, looked up): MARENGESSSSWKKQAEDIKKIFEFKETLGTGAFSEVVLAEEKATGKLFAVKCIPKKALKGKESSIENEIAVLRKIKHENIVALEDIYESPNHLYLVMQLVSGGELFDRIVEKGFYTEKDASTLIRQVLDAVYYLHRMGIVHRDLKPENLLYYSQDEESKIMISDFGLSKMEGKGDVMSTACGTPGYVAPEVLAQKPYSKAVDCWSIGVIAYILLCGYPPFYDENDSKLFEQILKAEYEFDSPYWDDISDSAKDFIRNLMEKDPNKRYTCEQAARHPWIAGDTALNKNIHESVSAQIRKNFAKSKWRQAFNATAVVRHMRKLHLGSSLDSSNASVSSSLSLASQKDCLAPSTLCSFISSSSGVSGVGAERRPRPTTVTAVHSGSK
# [9] = target: Calcium/calmodulin-dependent protein kinase type 1D (Homo sapiens) (UniProt Q8IU85); conditions: at 1 µM
# [10] = target: Calcium/calmodulin-dependent protein kinase type II subunit alpha (Homo sapiens) (UniProt Q9UQM7); conditions: at 0.1 µM
# Sequence of Calcium/calmodulin-dependent protein kinase type II subunit alpha (Homo sapiens) (Q9UQM7 whole entry): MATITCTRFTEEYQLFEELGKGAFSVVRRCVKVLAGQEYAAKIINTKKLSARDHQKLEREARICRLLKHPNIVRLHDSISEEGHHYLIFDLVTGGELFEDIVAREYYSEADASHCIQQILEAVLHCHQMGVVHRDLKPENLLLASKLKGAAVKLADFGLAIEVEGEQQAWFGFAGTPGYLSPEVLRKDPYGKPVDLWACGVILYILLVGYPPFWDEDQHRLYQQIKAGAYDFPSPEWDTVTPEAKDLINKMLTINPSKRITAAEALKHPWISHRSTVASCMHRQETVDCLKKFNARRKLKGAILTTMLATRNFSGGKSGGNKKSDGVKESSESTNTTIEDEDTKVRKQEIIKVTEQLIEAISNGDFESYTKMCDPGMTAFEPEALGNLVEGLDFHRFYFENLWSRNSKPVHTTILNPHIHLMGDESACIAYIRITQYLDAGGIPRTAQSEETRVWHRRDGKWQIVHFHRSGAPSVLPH
# [11] = target: Calcium/calmodulin-dependent protein kinase type II subunit alpha (Homo sapiens) (UniProt Q9UQM7); conditions: at 1 µM
# [12] = target: Calcium/calmodulin-dependent protein kinase type II subunit delta (Homo sapiens) (UniProt Q13557); conditions: at 0.1 µM
# Sequence of Calcium/calmodulin-dependent protein kinase type II subunit delta (Homo sapiens) (Q13557 whole entry): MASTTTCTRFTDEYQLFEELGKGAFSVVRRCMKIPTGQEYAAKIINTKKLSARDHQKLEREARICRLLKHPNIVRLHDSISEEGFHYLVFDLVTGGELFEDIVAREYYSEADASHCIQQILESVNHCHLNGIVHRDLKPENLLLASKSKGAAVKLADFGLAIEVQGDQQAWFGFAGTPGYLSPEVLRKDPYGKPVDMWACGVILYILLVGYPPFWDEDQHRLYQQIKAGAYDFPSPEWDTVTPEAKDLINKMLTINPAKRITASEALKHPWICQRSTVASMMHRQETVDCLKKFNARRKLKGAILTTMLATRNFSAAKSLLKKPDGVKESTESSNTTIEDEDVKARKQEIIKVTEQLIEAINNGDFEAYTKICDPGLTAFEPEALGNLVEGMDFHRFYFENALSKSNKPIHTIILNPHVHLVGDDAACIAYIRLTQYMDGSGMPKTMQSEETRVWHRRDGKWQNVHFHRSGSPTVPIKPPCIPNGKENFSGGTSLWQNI
# [13] = target: Calcium/calmodulin-dependent protein kinase type II subunit delta (Homo sapiens) (UniProt Q13557); conditions: at 1 µM
# [14] = target: T4, Calcium/calmodulin-dependent protein kinase type IV (Homo sapiens) (UniProt Q16566); conditions: at 0.1 µM
# T4 sequence (whole entry): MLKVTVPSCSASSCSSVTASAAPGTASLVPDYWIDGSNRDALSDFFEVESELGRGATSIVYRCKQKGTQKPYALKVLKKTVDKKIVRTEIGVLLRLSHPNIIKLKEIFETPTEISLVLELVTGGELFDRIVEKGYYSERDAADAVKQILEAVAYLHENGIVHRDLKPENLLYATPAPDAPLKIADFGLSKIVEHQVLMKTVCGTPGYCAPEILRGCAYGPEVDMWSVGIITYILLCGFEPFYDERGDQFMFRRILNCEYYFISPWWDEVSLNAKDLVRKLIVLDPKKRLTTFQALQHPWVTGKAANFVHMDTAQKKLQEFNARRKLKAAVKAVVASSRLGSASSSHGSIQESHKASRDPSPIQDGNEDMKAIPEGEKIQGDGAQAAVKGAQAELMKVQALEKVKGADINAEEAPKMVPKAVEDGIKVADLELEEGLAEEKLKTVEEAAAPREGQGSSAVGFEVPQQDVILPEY
# [15] = target: T4, Calcium/calmodulin-dependent protein kinase type IV (Homo sapiens); conditions: at 1 µM
# [16] = target: T5, Serine/threonine-protein kinase Chk1 (Homo sapiens) (UniProt O14757); conditions: at 0.1 µM
# T5 sequence (whole entry): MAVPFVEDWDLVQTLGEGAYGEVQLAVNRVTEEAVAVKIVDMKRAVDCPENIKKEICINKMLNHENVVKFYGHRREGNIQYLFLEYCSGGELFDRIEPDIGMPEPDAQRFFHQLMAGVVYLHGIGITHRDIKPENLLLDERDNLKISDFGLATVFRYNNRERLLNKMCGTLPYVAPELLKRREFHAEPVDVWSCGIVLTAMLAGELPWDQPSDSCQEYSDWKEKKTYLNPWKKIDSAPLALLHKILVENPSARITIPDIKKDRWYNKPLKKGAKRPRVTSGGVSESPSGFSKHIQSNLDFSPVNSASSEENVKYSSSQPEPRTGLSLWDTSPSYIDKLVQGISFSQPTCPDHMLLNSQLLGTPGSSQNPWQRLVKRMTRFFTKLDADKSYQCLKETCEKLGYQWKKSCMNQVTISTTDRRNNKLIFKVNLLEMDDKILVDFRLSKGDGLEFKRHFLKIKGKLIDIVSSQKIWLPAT
# [17] = target: T5, Serine/threonine-protein kinase Chk1 (Homo sapiens); conditions: at 1 µM
# [18] = target: Serine/threonine-protein kinase Chk2 (Homo sapiens) (UniProt O96017); conditions: at 0.1 µM
# Sequence of Serine/threonine-protein kinase Chk2 (Homo sapiens) (O96017 whole entry): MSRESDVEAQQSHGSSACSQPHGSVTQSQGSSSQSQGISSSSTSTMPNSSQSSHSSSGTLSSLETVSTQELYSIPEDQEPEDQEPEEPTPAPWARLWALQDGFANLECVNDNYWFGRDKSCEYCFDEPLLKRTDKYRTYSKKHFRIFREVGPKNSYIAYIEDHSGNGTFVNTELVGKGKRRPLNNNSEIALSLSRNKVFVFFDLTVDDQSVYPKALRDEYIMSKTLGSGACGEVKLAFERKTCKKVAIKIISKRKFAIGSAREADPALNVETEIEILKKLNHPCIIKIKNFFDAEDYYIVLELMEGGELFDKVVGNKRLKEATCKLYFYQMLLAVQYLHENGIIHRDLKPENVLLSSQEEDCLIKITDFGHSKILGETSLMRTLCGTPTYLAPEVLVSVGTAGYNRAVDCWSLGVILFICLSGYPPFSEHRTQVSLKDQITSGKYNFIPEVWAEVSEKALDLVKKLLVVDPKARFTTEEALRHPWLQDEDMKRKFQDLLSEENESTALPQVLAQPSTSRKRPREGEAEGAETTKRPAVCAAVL
# [19] = target: Serine/threonine-protein kinase Chk2 (Homo sapiens) (UniProt O96017); conditions: at 1 µM
# [20] = target: Death-associated protein kinase 1 (Homo sapiens) (UniProt P53355); conditions: at 0.1 µM;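 further: reported figure is the mean inhibition of DAPK1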
# Sequence of Death-associated protein kinase 1 (Homo sapiens) (P53355 whole entry, looked up): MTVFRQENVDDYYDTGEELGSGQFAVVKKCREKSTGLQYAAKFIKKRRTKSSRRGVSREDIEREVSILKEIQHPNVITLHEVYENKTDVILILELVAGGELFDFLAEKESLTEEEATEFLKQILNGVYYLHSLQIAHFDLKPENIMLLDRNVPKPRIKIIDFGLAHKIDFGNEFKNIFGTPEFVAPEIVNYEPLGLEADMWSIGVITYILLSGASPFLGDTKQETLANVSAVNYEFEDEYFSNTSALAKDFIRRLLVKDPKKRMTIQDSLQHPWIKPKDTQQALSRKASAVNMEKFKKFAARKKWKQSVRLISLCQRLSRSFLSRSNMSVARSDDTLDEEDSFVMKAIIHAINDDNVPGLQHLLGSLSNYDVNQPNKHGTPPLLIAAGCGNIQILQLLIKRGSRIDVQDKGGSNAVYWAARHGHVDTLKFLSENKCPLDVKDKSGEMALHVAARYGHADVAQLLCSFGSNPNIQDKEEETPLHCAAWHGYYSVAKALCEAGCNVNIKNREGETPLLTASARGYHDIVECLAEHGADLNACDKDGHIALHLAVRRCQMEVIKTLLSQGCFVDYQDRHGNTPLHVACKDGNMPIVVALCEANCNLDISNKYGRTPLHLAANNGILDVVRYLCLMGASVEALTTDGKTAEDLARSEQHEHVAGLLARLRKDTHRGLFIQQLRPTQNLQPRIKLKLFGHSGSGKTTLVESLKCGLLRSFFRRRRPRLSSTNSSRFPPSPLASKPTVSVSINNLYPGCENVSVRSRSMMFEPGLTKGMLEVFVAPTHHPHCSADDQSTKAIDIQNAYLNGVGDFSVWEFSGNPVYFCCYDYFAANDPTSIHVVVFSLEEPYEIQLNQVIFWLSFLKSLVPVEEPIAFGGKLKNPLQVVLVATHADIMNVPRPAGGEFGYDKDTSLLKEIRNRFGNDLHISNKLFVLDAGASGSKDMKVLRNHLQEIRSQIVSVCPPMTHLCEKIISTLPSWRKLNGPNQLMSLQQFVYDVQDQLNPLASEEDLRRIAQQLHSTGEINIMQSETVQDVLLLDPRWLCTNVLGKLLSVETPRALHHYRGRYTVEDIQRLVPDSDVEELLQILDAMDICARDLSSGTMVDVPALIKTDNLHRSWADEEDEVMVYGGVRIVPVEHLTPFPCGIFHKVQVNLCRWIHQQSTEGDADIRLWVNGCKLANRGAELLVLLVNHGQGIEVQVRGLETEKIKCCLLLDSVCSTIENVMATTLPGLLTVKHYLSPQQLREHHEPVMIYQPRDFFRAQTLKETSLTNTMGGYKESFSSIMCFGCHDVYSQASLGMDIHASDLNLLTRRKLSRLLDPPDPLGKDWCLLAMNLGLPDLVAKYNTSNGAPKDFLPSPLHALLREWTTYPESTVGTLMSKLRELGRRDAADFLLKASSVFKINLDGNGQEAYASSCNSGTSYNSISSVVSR
# Sequence of 5'-AMP-activated protein kinase catalytic subunit alpha-2 (Homo sapiens) (P54646 whole entry, looked up): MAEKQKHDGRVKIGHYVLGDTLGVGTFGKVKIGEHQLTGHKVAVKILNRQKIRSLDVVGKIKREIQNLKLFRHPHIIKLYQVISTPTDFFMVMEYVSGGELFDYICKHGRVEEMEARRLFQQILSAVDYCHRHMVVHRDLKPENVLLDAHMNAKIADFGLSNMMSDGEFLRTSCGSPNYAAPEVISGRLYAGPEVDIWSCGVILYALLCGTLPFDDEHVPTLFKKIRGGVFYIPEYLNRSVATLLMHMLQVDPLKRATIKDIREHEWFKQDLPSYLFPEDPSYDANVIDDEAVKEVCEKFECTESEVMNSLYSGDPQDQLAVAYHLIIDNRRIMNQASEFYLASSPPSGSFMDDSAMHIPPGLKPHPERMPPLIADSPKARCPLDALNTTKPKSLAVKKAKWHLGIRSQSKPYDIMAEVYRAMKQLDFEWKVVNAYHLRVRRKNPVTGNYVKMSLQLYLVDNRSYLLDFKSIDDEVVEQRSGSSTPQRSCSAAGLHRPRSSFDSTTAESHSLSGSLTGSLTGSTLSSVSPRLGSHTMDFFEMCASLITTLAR
SMILES,inhibition [1],inhibition [2],inhibition [3],inhibition [4],inhibition [5],inhibition [6],inhibition [7],inhibition [8],inhibition [9],inhibition [10],inhibition [11],inhibition [12],inhibition [13],inhibition [14],inhibition [15],inhibition [16],inhibition [17],inhibition [18],inhibition [19],inhibition [20]
CN1CCC(n2cnc(-c3ccc(F)cc3)c2-c2ccnc(N)n2)CC1,3.56%,-0.55%,5.58%,1.29%,1.45%,1.08%,7.04%,0.79%,1.05%,2.13%,2.5%,-0.04%,4.76%,-0.06%,0.61%,0.82%,-1.42%,1.28%,9.16%,2.13%
CN1CCC(n2cnc(-c3ccc(F)cc3)c2-c2ccnc(Nc3ccccc3)n2)CC1,2.34%,-2.56%,4.19%,0.59%,0.41%,0.56%,1.93%,0.81%,1.85%,3.46%,1.68%,0.53%,2.35%,0.11%,1.45%,-0.4%,1.3%,1.2%,2.71%,2.63%
COC(=O)Nc1nc2ccc(Oc3ccc(NC(=O)Nc4cccc(Cl)c4)cc3)cc2[nH]1,2.32%,1.13%,-0.04%,-0.24%,-0.19%,1.18%,0.86%,0.74%,0.72%,-1.44%,-1.94%,1.3%,0.37%,0.3%,-1.27%,-1.18%,-8.11%,0.39%,0.53%,0.42%
Nc1nc(-c2ccc(F)cc2)c(-c2ccc3ncccc3n2)s1,3.37%,3.85%,7.09%,1.97%,3.32%,2.41%,5.28%,0.67%,0.5%,4.42%,4.65%,4.16%,4.81%,-0.44%,-0.24%,3.9%,5.94%,3.09%,4.06%,4.26%
COC(=O)Nc1nc2ccc(S(=O)(=O)c3ccc(NC(=O)Nc4cc(C(F)(F)F)ccc4F)cc3)cc2[nH]1,3.39%,3.25%,4.84%,3.17%,4.39%,2.33%,2.89%,0.42%,1.45%,3.34%,3.22%,3.61%,3.6%,-0.05%,0.07%,1.24%,3.43%,1.62%,1.94%,3.73%
CCn1c(-c2nonc2N)nc2c(C#CC(C)(C)O)nc(OC[C@H](N)c3ccccc3)cc21,15%,7%,47.3%,0.45%,1.15%,-0.02%,5.58%,0.96%,4.5%,2.34%,6.26%,4.52%,8.64%,-0.61%,4.09%,2.81%,9.89%,4.7%,11.3%,2.88%
COc1ccc(-c2cc(-c3c[nH]nc3-c3ccccn3)ccn2)cc1,3.44%,-7.35%,2.48%,-0.01%,2.6%,2.08%,3.41%,0.05%,-1.05%,4.66%,6.7%,3.82%,3.97%,-2.15%,-3.38%,3.08%,6.57%,3.42%,4.49%,5.21%
Cc1cccc(Nc2ncc(-c3ccccc3)o2)c1,6.16%,2.69%,19.2%,0.14%,0.64%,1.19%,4.26%,1.45%,3.78%,4.05%,7.1%,4.42%,6.85%,1.87%,4.2%,4.59%,6.26%,3.02%,6.44%,5.26%

# Reference: ChEMBL document CHEMBL1961873, “Compounds: GSK PKIS; Assays: Nanosyn kinase panel” (2012)
